Laboratory results published in PubChem BioAssay (EPA / NIEHS).
“And” between values parts separate entries of the source, which are not always exact repeats. Equal values may be shown once. More than one record can exist for a structure, and the calls need not agree. The source made the active and inactive calls. How the source made its calls: active means hit-call score of the fitted dose curve at least 0.9, where 1 is the maximum; inactive means score below 0.9.

How the values were obtained:
[1] = biological target: Paired box protein Pax-6 (Homo sapiens) (UniProt P26367); experiment: ATG_Pax6_CIS: Attagene CIS-FACTORIAL HepG2 Assay for human Paired Box 6 (PAX6) (AID 2282956); conditions: HepG2 CIS-FACTORIAL PAX6 reporter transcription, RNA readout; actives raise or lower the signal
How it was run: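 Read-out is reporter transcript level, measured by RT-PCR with fluorescent primer extension and capillary electrophoresis after 24 h dosing of transfected HepG2 cells. Activity in either direction fitted relative to DMSO control.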

[2] = ATG_PXRE_CIS: Attagene CIS-FACTORIAL HepG2 Assay for human Pregnane X Receptor Element (PXRE) (AID 2282957); conditions: HepG2 Attagene CIS-FACTORIAL PXRE reporter, mRNA; actives raise or lower the signal
How it was run: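 Reporter transcripts under endogenous PXR-responsive cis-regulation quantified from total RNA of transfected HepG2 cells 24 h post-dosing, via RT-PCR with fluorescent primer extension and capillary electrophoresis. Gain or loss of signal fitted against DMSO baseline.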

[3] = ATG_PPRE_CIS: Attagene CIS-FACTORIAL HepG2 Assay for human Peroxisome Proliferator-activated Response Element (PPRE) (AID 2282958); conditions: HepG2 PPRE cis-element reporter, Attagene transcription factor profiling; actives raise or lower the signal
How it was run: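 Measured endpoint: PPRE-controlled reporter mRNA, detected by RT-PCR and capillary electrophoresis fluorescence, from transiently transfected HepG2 cells 24 h after dosing. Curves fitted in both directions using DMSO baseline.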

[4] = ATG_RORE_CIS: Attagene CIS-FACTORIAL HepG2 Assay for human RAR-related Orphan Receptor Element (RORE) (AID 2282959); conditions: HepG2 Attagene cis-factorial RORE reporter, mRNA; actives raise or lower the signal
How it was run: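 Transiently transfected HepG2 reporter cells were treated 24 h. Reporter transcripts were detected by RT-PCR and capillary electrophoresis, with bidirectional fitting against DMSO.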

[5] = ATG_Sox_CIS: Attagene CIS-FACTORIAL HepG2 Assay for human SRY-box transcription factor (SOX) (AID 2282960); conditions: HepG2 Attagene cis-factorial SOX reporter, mRNA; actives raise or lower the signal
How it was run: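 Gain- or loss-of-signal endpoint, fitted bidirectionally with DMSO as negative control. Based on reporter mRNA from transfected HepG2 cells harvested 24 h post-treatment and quantified via RT-PCR and capillary electrophoresis.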

[6] = biological target: Transcription factor Sp1 (Homo sapiens) (UniProt P08047); experiment: ATG_Sp1_CIS: Attagene CIS-FACTORIAL HepG2 Assay for human Specificity Protein 1 (Sp1) (AID 2282961); conditions: HepG2 Sp1 cis-reporter transcription, actives raise or lower the signal
How it was run: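 Endpoint reflects endogenous Sp1 transcriptional activity, not an exogenous fusion protein: HepG2 cells with transfected cis-regulated reporters, 24 h dosing, RT-PCR/capillary electrophoresis mRNA read-out, DMSO-normalised bidirectional fit.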

[7] = ATG_SREBP_CIS: Attagene CIS-FACTORIAL HepG2 Assay for human Sterol Regulatory Element Binding (SREBP) (AID 2282962); conditions: HepG2 Attagene cis-factorial SREBP reporter, mRNA; actives raise or lower the signal
How it was run: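 Endogenous SREBP activity read as cis-element-driven reporter transcript in transiently transfected HepG2, 24 h post-dosing; quantified via RT-PCR plus capillary electrophoresis of fluorescent fragments. Gain or loss of signal fitted relative to DMSO baseline.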

[8] = ATG_TA_CIS: Attagene CIS-FACTORIAL HepG2 Assay for human TA Basal Promoter (AID 2282964); conditions: HepG2 Attagene CIS-factorial TA basal promoter reporter; actives raise or lower the signal
How it was run: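 Multiplexed mRNA reporter assay, HepG2, 24 h. Reporter cDNA amplified, 6-FAM primer-extended, HpaI-cut, CE-sized; DMSO = negative control and baseline.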

[9] = ATG_TCF_b_cat_CIS: Attagene CIS-FACTORIAL HepG2 Assay for human T-Cell-Factor with beta-catenin (TCF/b-cat) (AID 2282965); conditions: HepG2 TCF/beta-catenin cis-reporter transcription, actives raise or lower the signal
How it was run: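 Endogenous TCF/LEF activity read as reporter transcript level via RT-PCR and capillary electrophoresis fluorescence in transfected HepG2, 24 h exposure; gain or loss of signal fitted against DMSO controls.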

[10] = biological target: Signal transducer and activator of transcription 3 (Homo sapiens) (UniProt P40763); experiment: ATG_STAT3_CIS: Attagene CIS-FACTORIAL HepG2 Assay for human Signal Transducer and Activator of Transcription 3 (STAT3) (AID 2282963); conditions: HepG2, Attagene cis-factorial STAT3 reporter transcription; actives raise or lower the signal
How it was run: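 Readout is reporter transcript quantified by RT-PCR and capillary electrophoresis, with 6-FAM primer extension and HpaI digestion. Total RNA is taken 24 h after dosing transiently transfected HepG2 carrying cis-regulated reporter units. Bidirectional fit against DMSO.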

Measured: AC50

Chain of Paired box protein Pax-6 (Homo sapiens) (P26367 whole entry, looked up): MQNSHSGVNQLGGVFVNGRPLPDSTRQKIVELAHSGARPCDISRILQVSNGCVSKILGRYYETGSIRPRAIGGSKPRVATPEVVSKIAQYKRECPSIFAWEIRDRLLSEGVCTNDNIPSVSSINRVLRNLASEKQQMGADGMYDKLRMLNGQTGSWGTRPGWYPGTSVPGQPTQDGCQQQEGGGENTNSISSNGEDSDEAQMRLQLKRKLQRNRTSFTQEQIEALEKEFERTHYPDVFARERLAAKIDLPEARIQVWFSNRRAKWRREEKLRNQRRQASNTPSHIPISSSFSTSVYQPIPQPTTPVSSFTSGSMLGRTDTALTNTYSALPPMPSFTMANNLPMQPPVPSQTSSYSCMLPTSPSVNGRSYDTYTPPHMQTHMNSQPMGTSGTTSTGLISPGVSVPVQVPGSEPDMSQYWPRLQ
Chain of Signal transducer and activator of transcription 3 (Homo sapiens) (P40763 whole entry, looked up): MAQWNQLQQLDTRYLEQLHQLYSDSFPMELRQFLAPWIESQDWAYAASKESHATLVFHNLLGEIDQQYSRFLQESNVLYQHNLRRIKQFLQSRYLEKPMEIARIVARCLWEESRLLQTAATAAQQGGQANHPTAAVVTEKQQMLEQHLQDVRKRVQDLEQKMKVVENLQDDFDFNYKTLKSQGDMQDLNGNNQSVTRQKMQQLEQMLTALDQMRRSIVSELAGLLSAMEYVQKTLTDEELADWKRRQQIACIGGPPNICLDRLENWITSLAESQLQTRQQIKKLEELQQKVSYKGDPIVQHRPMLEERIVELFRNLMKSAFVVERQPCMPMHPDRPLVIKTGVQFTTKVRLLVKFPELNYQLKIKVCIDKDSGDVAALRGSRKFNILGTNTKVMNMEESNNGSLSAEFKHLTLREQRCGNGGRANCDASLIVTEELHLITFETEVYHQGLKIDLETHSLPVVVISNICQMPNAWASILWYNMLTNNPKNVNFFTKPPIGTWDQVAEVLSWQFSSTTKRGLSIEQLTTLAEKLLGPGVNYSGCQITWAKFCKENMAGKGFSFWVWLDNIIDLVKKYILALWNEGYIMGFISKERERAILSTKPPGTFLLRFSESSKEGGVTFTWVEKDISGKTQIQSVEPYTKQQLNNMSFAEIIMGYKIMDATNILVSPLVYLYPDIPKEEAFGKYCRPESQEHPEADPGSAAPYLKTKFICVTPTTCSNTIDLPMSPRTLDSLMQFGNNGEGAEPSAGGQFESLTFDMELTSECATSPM
Chain of Transcription factor Sp1 (Homo sapiens) (P08047 whole entry, looked up, the tested form may be a part): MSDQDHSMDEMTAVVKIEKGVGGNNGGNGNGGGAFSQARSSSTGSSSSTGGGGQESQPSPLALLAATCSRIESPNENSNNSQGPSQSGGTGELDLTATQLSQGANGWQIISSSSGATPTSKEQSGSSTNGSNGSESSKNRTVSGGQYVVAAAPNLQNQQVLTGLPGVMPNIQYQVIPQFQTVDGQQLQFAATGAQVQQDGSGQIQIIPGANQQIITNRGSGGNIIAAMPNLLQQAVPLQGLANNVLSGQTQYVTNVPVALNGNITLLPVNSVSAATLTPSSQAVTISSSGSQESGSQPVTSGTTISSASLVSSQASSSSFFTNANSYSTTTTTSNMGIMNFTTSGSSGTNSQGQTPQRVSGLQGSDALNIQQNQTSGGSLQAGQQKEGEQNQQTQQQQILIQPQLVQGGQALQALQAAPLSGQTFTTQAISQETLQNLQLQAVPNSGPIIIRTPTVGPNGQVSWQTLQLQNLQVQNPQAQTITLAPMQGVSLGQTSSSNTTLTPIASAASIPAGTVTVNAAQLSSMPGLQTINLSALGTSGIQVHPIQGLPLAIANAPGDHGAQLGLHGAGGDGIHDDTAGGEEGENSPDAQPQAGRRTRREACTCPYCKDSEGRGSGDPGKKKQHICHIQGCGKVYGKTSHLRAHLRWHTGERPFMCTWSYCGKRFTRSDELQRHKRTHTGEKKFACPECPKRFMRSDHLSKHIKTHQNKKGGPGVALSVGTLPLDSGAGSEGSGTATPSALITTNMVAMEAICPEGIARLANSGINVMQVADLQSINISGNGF

O=C(O)C(F)(F)C(F)(F)C(F)(F)C(F)(F)C(F)(F)C(F)(F)C(F)(F)C(F)(F)C(F)(F)F
active: [1] 49 µM and 33 µM and 54.8 µM | [2] 57.5 µM | [3] 47.5 µM and 14.8 µM | [4] 50.5 µM and 32.8 µM | [5] 33.4 µM | [9] 45 µM and 35.7 µM and 14.7 µM
inactive: [2] | [3] | [4] | [5] | [6] | [7] | [8]

CN(C)c1nc(=O)n(C2CCCCC2)c(=O)n1C
active: [2] 50 µM
inactive: all other assays above

CCCCCCOC(=O)c1ccccc1C(=O)OCCCCCC
active: [2] 3.19 µM | [3] 2.84 µM
inactive: all other assays above

Cc1ccccc1O
inactive: all assays above

O=NN(c1ccccc1)c1ccccc1
active: [2] 27.8 µM
inactive: all other assays above

Cc1cc(O)ccc1Cl
inactive: all assays above

Cc1ccccc1[N+](=O)[O-]
inactive: all assays above

Nn1cnnc1
not listed: [10]
inactive: all other assays above

Cc1cc(-c2ccc(N)c(C)c2)ccc1N
active: [2] 46.7 µM
inactive: [1] | [2] | [4] | [5] | [6] | [8] | [9]

Oc1ccc(C(c2ccc(O)cc2)(C(F)(F)F)C(F)(F)F)cc1
active: [1] 8.18 µM and 16.2 µM | [2] 4.15 µM [middle of 4 runs] | [3] 11.1 µM and 5.95 µM and 16.8 µM | [6] 18.8 µM and 18.4 µM | [9] 11.1 µM and 8.78 µM
inactive: [1] | [3] | [5] | [6] | [10] | [8] | [9]

CCCCCCCCCc1ccc(O)cc1
active: [2] 169 µM and 11.1 µM | [9] 100 µM
inactive: [1] | [2] | [3] | [5] | [6] | [8] | [9]

N#Cc1ccc(N(CC(N)=O)CC(F)(F)F)cc1C(F)(F)F
inactive: all assays above

CO/C=C(/C(=O)OC)c1ccccc1COc1cccc(C(F)(F)F)n1
active: [1] 31.9 µM | [2] 3.54 µM | [3] 37.3 µM | [4] 23 µM | [7] 4.44 µM | [9] 26.4 µM
inactive: [5] | [6] | [8]

ClC1=C(Cl)[C@]2(Cl)[C@@H]3[C@@H](Cl)[C@H]4O[C@H]4[C@@H]3C1(Cl)C2(Cl)Cl
active: [2] 3.28 µM | [6] 26.7 µM | [7] 51.4 µM
not listed: [10]
inactive: all other assays above

CN(C)CCO
inactive: [1] | [2] | [3] | [4] | [5] | [6] | [10] | [8] | [9]
active: [2] 100 µM

C[C@]12CCC(=O)C=C1CC[C@@H]1[C@@H]2CC[C@]2(C)C(=O)CC[C@@H]12
inactive: [1] | [2] | [3] | [4] | [5] | [6] | [8] | [9]
active: [2] 15.2 µM and 27.7 µM and 15.3 µM

CC#Cc1cc(C)nc(Nc2ccccc2)n1
inactive: [3] | [5] | [6] | [7]
active: [1] 68.1 µM | [2] 26.5 µM | [4] 51.6 µM | [8] 100 µM | [9] 41.8 µM

O=C(O)C(F)(F)C(F)(F)C(F)(F)C(F)(F)C(F)(F)C(F)(F)C(F)(F)C(F)(F)F
active: [1] 224 µM and 50 µM | [2] 22.7 µM and 38.2 µM and 13.6 µM | [3] 33.4 µM and 89.8 µM and 34 µM | [4] 214 µM and 34.7 µM | [8] 50 µM | [9] 33.4 µM and 150 µM and 50 µM
inactive: [1] | [4] | [5] | [6] | [7] | [8]

O=C(NC(=O)c1c(F)cccc1F)Nc1cc(Cl)c(OC(F)(F)C(F)F)c(Cl)c1
inactive: all assays above

NS(=O)(=O)C(F)(F)C(F)(F)C(F)(F)C(F)(F)C(F)(F)C(F)(F)C(F)(F)C(F)(F)F
inactive: [1] | [2] | [3] | [4] | [5] | [10] | [8] | [9]
active: [1] 54.8 µM and 92.1 µM | [2] 246 µM | [3] 38.7 µM and 25.8 µM | [4] 78 µM | [5] 83.8 µM | [6] 24.4 µM and 38.7 µM and 27.6 µM | [9] 150 µM

Sc1ccccc1
active: [2] 25.4 µM
inactive: [1] | [2] | [4] | [5] | [6] | [8] | [9]

CCC(C)(c1ccc(O)cc1)c1ccc(O)cc1
active: [1] 52.8 µM and 62.6 µM and 24.6 µM | [2] 1.13 µM [middle of 4 runs] | [4] 59.1 µM and 21.5 µM | [6] 24.4 µM | [7] 33.4 µM and 41.5 µM and 13.9 µM | [8] 60.7 µM | [9] 39.7 µM and 49.7 µM and 47.8 µM
inactive: [1] | [4] | [5] | [6] | [8] | [9]

ClC(Cl)=C(c1ccc(Cl)cc1)c1ccc(Cl)cc1
active: [1] 100 µM | [2] 4.93 µM [middle of 4 runs] | [3] 31.7 µM and 78.5 µM and 27.1 µM | [5] 66.7 µM | [6] 95.5 µM [middle of 4 runs]
inactive: [1] | [3] | [4] | [5] | [8] | [9]

CC(C)(c1ccccc1)c1ccc(O)cc1
active: [1] 52.3 µM and 39.5 µM | [2] 2.59 µM [middle of 4 runs] | [3] 22.6 µM and 33.4 µM | [4] 48.9 µM | [5] 50.8 µM | [6] 51.9 µM and 53.1 µM | [10] 55.9 µM and 54.6 µM | [8] 54 µM | [9] 39.9 µM and 54.5 µM
inactive: [1] | [3] | [4] | [5] | [6] | [7] | [10] | [8] | [9]

c1ccc(-c2ccccc2)cc1
not listed: [10]
inactive: all other assays above

OCC(O)CO
inactive: [1] | [2] | [3] | [4] | [5] | [6] | [10] | [8] | [9]
active: [2] 15.9 µM | [3] 26.1 µM

Cc1cccc(C)c1N
inactive: all assays above

O=S(=O)(O)C(F)(F)C(F)(F)C(F)(F)C(F)(F)F
inactive: all assays above

CCC(C)c1cc([N+](=O)[O-])cc([N+](=O)[O-])c1O (centres undefined)
inactive: [2] | [10] | [8] | [9]
active: [1] 56.2 µM | [3] 16.5 µM | [4] 26.4 µM | [5] 10.8 µM | [6] 20.9 µM | [7] 27.6 µM

CCC(=O)O[C@H]1CC[C@H]2[C@@H]3CCC4=CC(=O)CC[C@]4(C)[C@H]3CC[C@]12C
active: [1] 132 µM and 100 µM | [2] 26.7 µM [middle of 4 runs] | [4] 119 µM | [5] 152 µM | [6] 164 µM and 181 µM | [7] 137 µM [middle of 4 runs] | [8] 100 µM and 129 µM | [9] 100 µM and 92.5 µM
inactive: [1] | [3] | [4] | [5] | [6] | [8] | [9]
